In all, about 220,000 compounds went through this assay and about 800 (0.36%) were called active. For the sample, actives were picked, then their nearest neighbours and some compounds at random. Values without a mark were called inactive.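 The calls were made as follows: active = inhibition above about 50% (limit read from the data); inactive = the rest.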
tested on: calpain II (m-calpain), Sus scrofa; assay: inhibitors of pig calpain II, primary screen, biochemical, fluorogenic peptide substrate, 1536-well (AID 1236); details: purified calpain II, 30 min, at 16 µM, active compounds read high

Question: `CCOC(=O)c1c(C)nn(-c2ncccc2NC(=O)CCC(=O)O)c1C` was tested. Which inhibition did it give?
Answer: Its inhibition is 10.4%.

Question: With `COc1ccc(-c2cc(C3CCN(c4ncccc4[N+](=O)[O-])CC3)[nH]n2)cc1` as the compound, how does the inhibition read?
Answer: Its inhibition is 10.5%.

Question: With `COC(=O)Cc1c(O)ccn(Cc2cccc(C(F)(F)F)c2)c1=O` as the compound, how does the inhibition read?
Answer: The inhibition was -20.3%.

Question: `Cc1ccc(N2CCN(C3=NC(=O)/C(=C\c4cccs4)S3)CC2)cc1` was tested. Which inhibition did it give?
Answer: Its inhibition is 76.7% (active).

Question: How did the inhibition turn out when `CC(C)CNC(=O)CC(c1ccccc1)c1c(O)ccc2ccccc12` (centres undefined) was run?
Answer: Its inhibition is -74.9%.

Question: `CCOc1c(Cl)cc(/C=N/O)cc1OC` was tested. Which inhibition did it give?
Answer: The inhibition was -1.32%.

Question: With `NS(=O)(=O)c1ccc(CNC(=O)c2cnccn2)cc1` as the compound, how does the inhibition read?
Answer: The inhibition was -9.46%.

Question: `COCCN(Cc1cc2cc3c(cc2nc1Cl)OCO3)C(=O)c1cccc(C)c1` was tested. Which inhibition did it give?
Answer: Its inhibition is 24.9%.

Question: Which inhibition does the source give for `Cc1ccc(OCCCn2c(=O)oc3ccccc32)cc1` here?
Answer: Its inhibition is 21.8%.

Question: For `Cc1ccc(-n2ncc3c(Nc4cccc(C(=O)O)c4)ncnc32)cc1`, which inhibition is on record?
Answer: Its inhibition is 10.2%.

Question: Which inhibition does the source give for `C=CCn1c(-c2ccc(Cl)cc2)ccc(C#N)c1=O` here?
Answer: Its inhibition is -6.13%.

Question: Which inhibition does the source give for `Cn1nc(C(C)(C)C)c(NC(=O)c2sccc2Cl)c1C(C)(C)C` here?
Answer: The inhibition was -8.61%.

Question: How did the inhibition turn out when `C#CCSc1nnc(-c2sc3ccccc3c2Cl)o1` was run?
Answer: Its inhibition is 50.5% (active).

Question: `CC(=O)c1ccc(NC(=S)N(Cc2ccccc2)C(C)C2CC2)cc1` (centres undefined) was tested. Which inhibition did it give?
Answer: The inhibition was 69.5% (active).

Question: For `COc1ccc(C(=O)C2CCCN(C(=O)c3cc4nc(C)cc(C)n4n3)C2)cc1F` (centres undefined), which inhibition is on record?
Answer: The inhibition was -25.8%.

Question: With `CSCc1cc(N2CCOCC2)nc(SCc2ccc(Cl)cc2Cl)n1` as the compound, how does the inhibition read?
Answer: Its inhibition is 53.9% (active).

Question: With `COc1ccc(O[C@H]2C=C[C@@H](c3ccccc3)O[C@@H]2CO/N=C/C[C@@H]2C=C[C@H](OC(C)=O)[C@@H](COC(C)=O)O2)cc1` as the compound, how does the inhibition read?
Answer: The inhibition was 27%.

Question: For `Cc1ccnc(NC(=O)Cn2ccc([N+](=O)[O-])n2)c1`, which inhibition is on record?
Answer: Its inhibition is -9.6%.

Question: With `Nc1ccccc1SC(C[N+](=O)[O-])c1ccccc1` (centres undefined) as the compound, how does the inhibition read?
Answer: The inhibition was 2.09%.

Question: `CCOC(=O)CN(C)S(=O)(=O)c1ccc(-c2cc(C(=O)OC)sc2C(F)(F)F)cc1` was tested. Which inhibition did it give?
Answer: The inhibition was 17.5%.

Question: For `CC(C)c1nccn1S(=O)(=O)c1cc([N+](=O)[O-])ccc1Cl`, which inhibition is on record?
Answer: Its inhibition is 12%.

Question: How did the inhibition turn out when `O=C(Nc1ccc2c(c1)CCC2)c1cccc(S(=O)(=O)N2CCN(c3ccc(F)cc3)CC2)c1` was run?
Answer: The inhibition was -32.9%.

Question: How did the inhibition turn out when `CCOC(=O)Nc1ccc(S(=O)(=O)N(C)C(C)C)cc1` was run?
Answer: Its inhibition is -5.03%.

Question: How did the inhibition turn out when `CCCCCn1c(=O)c(C(=O)OCC)c(Cl)c2ccccc21` was run?
Answer: Its inhibition is -1.97%.

Question: How did the inhibition turn out when `O=C(CCS(=O)(=O)Cc1ccccc1)Nc1ccc2c(c1)OCCO2` was run?
Answer: Its inhibition is -23.4%.

Question: How did the inhibition turn out when `CNc1nc(SC)nc(N(C#N)CC(=O)OC)n1` was run?
Answer: The inhibition was -4.33%.

Question: With `COc1ccc(Cl)cc1C(=O)Nc1ccc(N(C)C(C)=O)cc1` as the compound, how does the inhibition read?
Answer: Its inhibition is -12.6%.

Question: For `O=c1cc(-c2ccccc2)nc(N2CCCCC2)[nH]1`, which inhibition is on record?
Answer: The inhibition was -13.8%.

Question: With `O=C(Nc1cccnc1)c1cc2cc(Br)ccc2oc1=O` as the compound, how does the inhibition read?
Answer: The inhibition was 52.9% (active).

Question: `CCC(C(=O)OCC(=O)Nc1ccccc1-c1ccccc1)c1ccccc1` (centres undefined) was tested. Which inhibition did it give?
Answer: Its inhibition is 56.9% (active).

Question: `Cc1cccc2cc3c(N)c(C(=O)N4CCCc5ccccc54)sc3nc12` was tested. Which inhibition did it give?
Answer: Its inhibition is -64.7%.

Question: `Cc1cccc(N(C)C(=O)c2cc3c(=O)[nH]c4ccc(C)cc4c3s2)c1` was tested. Which inhibition did it give?
Answer: Its inhibition is -47.9%.

Question: For `Nc1nc(-c2sc3nc4c(cc3c2N)CCCC4)nc(N2CCOCC2)n1`, which inhibition is on record?
Answer: The inhibition was -253%.

Question: Which inhibition does the source give for `O=C(Nc1ccccc1Cl)O/N=C(/c1ccccc1)c1ccccn1` here?
Answer: Its inhibition is -15.9%.

Question: For `O=C(OCC#CCSc1nnc(-c2ccncc2)o1)c1sc2ccccc2c1Cl`, which inhibition is on record?
Answer: The inhibition was 20.6%.

Question: Which inhibition does the source give for `N=c1oc2ccccc2cc1C(=O)N/N=C/c1ccccc1` here?
Answer: Its inhibition is 14.5%.

Question: For `COc1ccc(OC)c2[nH]c(=O)c(CCNC(=O)C(=O)c3c[nH]c4ccccc34)cc12`, which inhibition is on record?
Answer: The inhibition was -38.9%.

Question: Which inhibition does the source give for `O=C(c1ccccc1)N1CCN(c2ccc([N+](=O)[O-])c(NCc3ccco3)c2)CC1` here?
Answer: The inhibition was 54.3% (active).

Question: How did the inhibition turn out when `O=C(Nc1cc2c3c(c1)C1CCCC1CN3CC1CCCC21)c1ccc([N+](=O)[O-])cc1` (centres undefined) was run?
Answer: Its inhibition is -34.8%.

Question: Which inhibition does the source give for `Cn1c(=O)cc(OCC(=O)N2CCN(c3ccccc3F)CC2)c2ccccc21` here?
Answer: Its inhibition is -13.2%.

Question: With `COc1cc(C(=O)NCc2ccc(-n3cccc3)cc2)cc(OC)c1OC` as the compound, how does the inhibition read?
Answer: Its inhibition is 8.77%.

Question: Which inhibition does the source give for `O=c1cc(O)c(-c2cccc(C(F)(F)F)c2)c(Cl)[nH]1` here?
Answer: The inhibition was 27.3%.

Question: Which inhibition does the source give for `CCN(CC(=O)NCCc1ccccc1)S(=O)(=O)c1ccccc1` here?
Answer: Its inhibition is 13.4%.

Question: Which inhibition does the source give for `COc1ccc(-c2nnc3ccc(SCc4ccccc4)nn23)cc1` here?
Answer: The inhibition was -6.26%.

Question: How did the inhibition turn out when `Cc1cc(C)cc(C(=O)N(CCc2ccccc2)C2=CC3CCC(C2)N3C)c1` (centres undefined) was run?
Answer: The inhibition was -21.9%.

Question: How did the inhibition turn out when `CCOc1c(CNCc2ccc(C(=O)O)cc2)cccc1OC` was run?
Answer: Its inhibition is -12%.

Question: With `CCCCSc1nc2ccccc2[nH]1` as the compound, how does the inhibition read?
Answer: The inhibition was -22.6%.

Question: How did the inhibition turn out when `S=c1[nH]nc(-c2cccs2)n1/N=C/c1cn(-c2ccccc2)nc1-c1ccc(Cl)cc1` was run?
Answer: Its inhibition is -33.4%.

Question: Which inhibition does the source give for `COC(=O)CCCC1=CC2=CC(=O)C(C)(OC(=O)c3cccs3)C(=O)C2=CN1c1cccc(C#N)c1` (centres undefined) here?
Answer: Its inhibition is -53.3%.
